# In PubChem BioAssay (NCATS):
# A number with no mark means an inactive call. Records with an inconclusive call do not appear. Where a call stands in place of a potency, no number is given. Calls of active or inactive are those of the source. Calls follow the shape of the dose curve; as a rule, active = well fitted curve in the direction sought with a large enough effect; inconclusive = small, poorly fitted or top-dose-only effect, or another doubt; inactive = no such curve, though single readings can be large; an effect the other way counts as inactive or inconclusive.
# How the values were obtained:
# [1] = molecular target: Glutathione peroxidase 1 (Homo sapiens) (UniProt P07203); assay: Primary qHTS Assay for Inhibitors of Recombinant Selenoprotein Glutathione Peroxidase 1 (GPX1) (AID 1845191); also: nearly all actives have a fitted effect of over 65% in size; also: potency is read from the fitted curve at half-maximal effect
# Summary of the method: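 GPX1 10 nM, GR 100 nM, GSH 1 mM, NADPH 0.5 mM, CHP 0.5 mM (final). 30-min cpd preincubation, RT. Ex340/Em450 read t=0, t=15 min.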
# [2] = molecular target: Phospholipid hydroperoxide glutathione peroxidase GPX4 (Homo sapiens) (UniProt P36969); assay: Primary qHTS Assay for Inhibitors of Recombinant Selenoprotein Glutathione Peroxidase 4 (GPX4) (AID 1845192); also: nearly all actives have a fitted effect of over 65% in size; also: potency is read from the fitted curve at half-maximal effect; as to activity change, negative = inhibition: series mostly up to about 50 µM
# Summary of the method: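 qHTS, GR-coupled: GPX4 200 nM + cpd 30 min RT → GSH 1 mM, NADPH 0.5 mM, GR 100 nM → CHP 0.5 mM start; fluor 340/450 at t0 and t15 min; no-enzyme wells as control.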
# [3] = HepG2 viability counterscreen (readout 2: ATP content) against the NCATS DSHEA and TCM libraries (AID 1794840)
# Summary of the method: (§1)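 Same wells read twice: first fluorescence from cleaved GF-AFC substrate (25 uM final, 30 min, 37C) for live-cell protease, then CellTiter-Glo luminescence after 30 min at room temperature for ATP. HepG2 cells were exposed ~24 h to substances.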
# [4] = HepG2 viability counterscreen (readout 1: protease activity) against the NCATS DSHEA and TCM libraries (AID 1794841);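 also: cells exposed to compounds for about 24 h before the protease read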
# Summary of the method: as §1
# [5] = molecular target: Metallo-beta-lactamase type 2 (Klebsiella pneumoniae) (UniProt C7C422); assay: qHTS to identify inhibitors of the New Delhi Metallo-beta-lactamase (NDM): assay validation screen against the NCATS LOPAC Collection (AID 1794843);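 also: nitrocefin turnover by NDM-1 measured as 485 nm absorbance at plateau; series mostly up to about 38 µM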
# Summary of the method: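 Enzyme 2 nM final, 50 mM HEPES pH 7.0, 1 uM ZnSO4, 0.01% Tween20; cpds in DMSO, preincub w/ enzyme; + nitrocefin (50 uM stock); A485 at plateau; no-enzyme column as blank.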
# [6] = molecular target: Nuclear receptor subfamily 1 group I member 3 (Homo sapiens) (UniProt Q14994); assay: Primary qHTS for agonist of constitutive androstane receptor (CAR) against the NCATS DSHEA and TCM libraries (AID 1794839);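 also: HepG2 cells expressing human CAR with a CYP2B6 reporter plus PK11195 antagonist; luciferase reporter luminescence read with ONE-Glo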
# Summary of the method: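 qHTS, agonist mode: HepG2-CYP2B6-hCAR, 2,500 cells/well, 5 h attach; cpds + PK11195 0.75 µM final; 24 h, 37 °C, 5% CO2. Readouts: CellTiter-Fluor (405/540 nm), then ONE-Glo luminescence.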
# Sequence of Phospholipid hydroperoxide glutathione peroxidase GPX4 (Homo sapiens) (P36969 whole entry, looked up): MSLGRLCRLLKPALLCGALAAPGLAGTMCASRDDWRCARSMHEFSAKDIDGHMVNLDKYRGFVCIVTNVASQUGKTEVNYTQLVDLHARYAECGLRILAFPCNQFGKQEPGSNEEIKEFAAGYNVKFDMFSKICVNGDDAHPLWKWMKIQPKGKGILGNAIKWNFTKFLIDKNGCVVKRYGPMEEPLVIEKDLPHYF
# Sequence of Glutathione peroxidase 1 (Homo sapiens) (P07203 whole entry, looked up): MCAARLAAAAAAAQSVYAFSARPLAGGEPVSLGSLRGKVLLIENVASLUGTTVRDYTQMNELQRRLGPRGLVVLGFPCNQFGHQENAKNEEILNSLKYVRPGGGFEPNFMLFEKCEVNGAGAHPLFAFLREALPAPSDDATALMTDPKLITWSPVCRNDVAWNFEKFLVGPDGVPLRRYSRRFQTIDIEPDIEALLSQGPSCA
# Sequence of Nuclear receptor subfamily 1 group I member 3 (Homo sapiens) (Q14994 whole entry, looked up): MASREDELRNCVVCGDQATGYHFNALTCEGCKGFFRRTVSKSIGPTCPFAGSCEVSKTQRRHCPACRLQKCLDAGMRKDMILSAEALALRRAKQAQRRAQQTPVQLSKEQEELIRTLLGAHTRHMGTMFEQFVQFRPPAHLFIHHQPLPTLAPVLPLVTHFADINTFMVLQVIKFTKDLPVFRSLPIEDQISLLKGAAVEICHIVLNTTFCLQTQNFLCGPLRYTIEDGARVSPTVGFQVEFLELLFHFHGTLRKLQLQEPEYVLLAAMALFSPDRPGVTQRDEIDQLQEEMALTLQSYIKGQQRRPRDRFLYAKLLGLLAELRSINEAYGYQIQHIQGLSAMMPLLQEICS
# Sequence of Metallo-beta-lactamase type 2 (Klebsiella pneumoniae) (C7C422 whole entry, looked up): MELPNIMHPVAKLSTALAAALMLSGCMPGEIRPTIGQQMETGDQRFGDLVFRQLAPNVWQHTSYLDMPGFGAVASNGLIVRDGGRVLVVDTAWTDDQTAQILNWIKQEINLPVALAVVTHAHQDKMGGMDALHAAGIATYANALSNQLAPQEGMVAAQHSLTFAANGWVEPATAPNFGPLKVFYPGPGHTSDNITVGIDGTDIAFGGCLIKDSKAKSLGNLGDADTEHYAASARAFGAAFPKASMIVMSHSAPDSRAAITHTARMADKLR
structure (smiles),measurement,setting,value
Cc1ccc(S(=O)(=O)OCC(=O)Nc2ccc(C(=O)O)c(O)c2)cc1,Potency,[1],inactive
COc1cc([C@@H]2c3cc4c(cc3[C@@H](O[C@@H]3O[C@@H]5CO[C@@H](C)O[C@@H]5[C@H](O)[C@@H]3O)[C@H]3COC(=O)[C@H]23)OCO4)cc(OC)c1O,Potency,[1],inactive
same,Potency,[2],inactive
O=C(Nc1cccc(Cl)c1)Nc1ncc(CCNc2ncnc3ccsc23)s1,Potency,[1],inactive
same,Potency,[2],inactive
CC(C)(CO)[C@@H](O)C(=O)NCCC(=O)O,outcome,[3],inactive
same,outcome,[4],inactive
same,Potency,[1],inactive
same,Potency,[2],inactive
Cn1cc(-c2ccc3nnc(Sc4ccc5ncccc5c4)n3n2)cn1,Potency,[1],inactive
same,Potency,[2],inactive
O=C(O)Cc1cccc(OCCCN(Cc2cccc(C(F)(F)F)c2Cl)CC(c2ccccc2)c2ccccc2)c1,Potency,[1],inactive
CCC[C@H](Nc1nc(-c2ccc(NC(=O)NCC)c(OC)c2)ncc1C)c1cccnc1,Potency,[1],inactive
CN1N=C(N)c2cn([C@@H]3O[C@H](COP(=O)(O)O)[C@@H](O)[C@@H]3O)c3ncnc1c23,Potency,[1],inactive
C[C@H]1COC2=C1C(=O)C(=O)c1c2ccc2c1CCCC2(C)C,Potency,[1],inactive
Cc1cc(NC(=O)Nc2ccc(N(C)C)cc2)c2cc(F)cc(F)c2n1,Potency,[1],inactive
O=C(O)CCC=CCC[C@@H]1[C@H](N2CCCCC2)[C@@H](O)C[C@@H]1OCc1ccc(-c2ccccc2)cc1,Potency,[1],inactive
CCN(CC)CCCCNc1nc2cc(Cl)c(Cl)cc2nc1-c1ccc(-c2cccs2)s1,Potency,[1],inactive
same,Potency,[2],20.2 µM (active)
CCCCOCCOc1nc(-c2ccc(C(=O)O)c(F)c2)sc1C,Potency,[1],inactive
same,Potency,[2],inactive
O=c1cc(-c2ccc(O)c(O)c2)oc2cc(O)cc(O)c12,outcome,[3],inactive
same,outcome,[4],inactive
same,Potency,[1],inactive
C[C@H](CCC(=O)O)[C@H]1CC[C@H]2[C@H]3[C@@H](CC[C@]12C)[C@@]1(C)CC[C@@H](O)C[C@H]1C[C@@H]3O,Potency,[1],inactive
CCCCC[C@H](O)C=C[C@H]1[C@H](O)CC(=O)[C@H]1CC=CCCCC(=O)O,Potency,[1],inactive
same,Potency,[2],inactive
O=C(O)c1ccc(O)c2ncc(N3CCOCC3)cc12,Potency,[1],inactive
same,Potency,[2],inactive
CN(C)N=Nc1nc[nH]c1C(N)=O,Potency,[1],inactive
same,Potency,[2],inactive
COC1CCC(C(=O)c2ccc3nc4c(cc3c2)CCCO4)CC1 (configuration not stated),Potency,[1],inactive
same,Potency,[2],inactive
C=CCc1cccc(C=NNC(=O)CN2CCN(Cc3ccccc3)CC2)c1O,outcome,[5],inactive
same,Potency,[1],inactive
same,Potency,[2],inactive
COc1ccc(-c2oc3c(CC=C(C)C)c(O)cc(O)c3c(=O)c2O)cc1,Potency,[1],inactive
CC[C@H](C=C[C@@H](C)[C@H]1CC[C@H]2[C@@H]3CC=C4C[C@@H](O)CC[C@]4(C)[C@@H]3CC[C@]12C)C(C)C,Potency,[1],inactive
same,Potency,[2],inactive
CCOC(=O)c1c(CSc2ccccc2)n(C)c2cc(Br)c(O)c(CN(C)C)c12,Potency,[1],inactive
NCc1c[nH]c(=S)n1[C@H]1CCc2c(F)cc(F)cc2C1,Potency,[1],inactive
Cc1ccc(NC(=O)c2cccc(N(C)C)c2)cc1NC(=O)c1ccc(O)cc1,Potency,[1],inactive
Cc1ccc(S(=O)(=O)Nc2nc3ccccc3nc2Nc2ccc3nsnc3c2)cc1,Potency,[1],inactive
same,Potency,[2],inactive
CC(C)CN(C[C@@H](O)[C@H](Cc1ccccc1)NC(=O)O[C@H]1CO[C@H]2OCC[C@H]21)S(=O)(=O)c1ccc(N)cc1,Potency,[1],inactive
Cc1cc2nc3c(=O)[nH]c(=O)nc-3n(CC(O)C(O)C(O)CO)c2cc1C (configuration not stated),outcome,[3],inactive
same,outcome,[4],inactive
same,Potency,[1],inactive
same,Potency,[2],inactive
Cn1c(=O)c(Oc2ccc(F)cc2F)cc2cnc(NC3CCOCC3)nc21,Potency,[1],16.3 µM (active)
O=C1CN2Cc3c(ccc(Cl)c3Cl)N=C2N1,Potency,[1],inactive
same,Potency,[2],inactive
COc1ccc2nc3cc(Cl)ccc3c(Nc3cc(CN4CCCC4)c(O)c(CN4CCCC4)c3)c2n1,Potency,[1],inactive
N#CC(c1ccnc(NCCc2cccnc2)n1)c1nc2ccccc2s1 (configuration not stated),Potency,[1],inactive
same,Potency,[2],inactive
OC[C@H]1O[C@@H](OCCc2ccc(O)cc2)[C@H](O)[C@@H](O)[C@H]1O,outcome,[6],inactive
Cc1cc(OCCCS(C)(=O)=O)cc(C)c1-c1cccc(COc2ccc3c(c2)OC[C@H]3CC(=O)O)c1,Potency,[1],inactive
N#CC(c1ccc(Cl)cc1)c1c(Cl)cc(-n2ncc(=O)[nH]c2=O)cc1Cl (configuration not stated),Potency,[1],inactive
CCCCCCCCCCCCCC(=O)N[C@H](CO)[C@H](O)c1ccc([N+](=O)[O-])cc1,Potency,[1],inactive
same,Potency,[2],inactive
CC1=C(CC(=O)O)c2cc(F)ccc2C1=Cc1ccc(S(C)=O)cc1 (configuration not stated),Potency,[1],inactive
same,Potency,[2],inactive
Cc1ccc(C(=O)N(CCCN)[C@@H](c2nc3cc(Cl)ccc3c(=O)n2Cc2ccccc2)C(C)C)cc1,Potency,[1],inactive
same,Potency,[2],inactive
CCCCc1ccc(NS(=O)(=O)c2ccc(C)c(C(=O)N3CCN(c4cccc(C)c4C)CC3)c2)cc1,Potency,[1],inactive
same,Potency,[2],inactive
CSc1cccc(Nc2ncc3cc(-c4c(Cl)cccc4Cl)c(=O)n(C)c3n2)c1,Potency,[1],inactive
same,Potency,[2],inactive
O=C(O)c1nc(=O)[nH]c(=O)[nH]1,Potency,[1],inactive
same,"activity change, negative = inhibition",[2],4.26% [at 0.409 µM]
COC(=O)[C@H](c1ccccc1Cl)N1CCc2sccc2C1,Potency,[1],inactive
same,Potency,[2],inactive
